Bioassay records deposited in PubChem by National Center for Advancing Translational Sciences (NCATS).
The list is not random: actives were taken first. Their share in the collection is about 12%.
VP16 counter = Gal4-VP16 reporter inhibition counter-screen. 310,000 compounds, 3.5% hits. Potency, µM (top dose mostly 53.6 µM), inactives show top-dose activity, negative = inhibition, usual class: inhibitors. Drosophila S2 Gal4-VP16 UAS-luciferase, luminescence, 20 h;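 further: Gal4-VP16 expression switched on by copper sulfate through the metallothionein promoter; nearly all actives have a fitted effect of over 50% in size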
PLK1 PBD block = blocks phosphopeptide binding to human PLK1 polo-box domain; 360,000 compounds, 2.8% hits; Potency, µM, without a hit: max response, negative = inhibition, hits mostly inhibitors; Plk1 PBD binding of FITC phosphopeptide, fluorescence polarization; further: series mostly up to about 57 µM; nearly all actives have a fitted effect of over 65% in size
Sfp PPTase inh = blocks B. subtilis Sfp PPTase activity | Q9F4F7 | Biochemical Sfp PPTase activity, qHTS | Potency, µM, for inactives: largest response in the series, negative = inhibition, most hits filed as inhibitors | 310,000 compounds, 3.5% hits | AID 1490;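 further: the enzyme is Sfp with the accession as filed and its product quenches rhodamine fluorescence; 0% = enzyme reaction without inhibitor and -100% = no enzyme wells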
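Reaction rates are the 30-min fluorescence difference (ex 525, em 598 nm) in wells containing 15 nM Sfp, 5 uM rhodamine-CoA and 12.5 uM BHQ-2-YbbR at pH 7.6 with 10 mM MgCl2.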
ALDH1A1 inh = inhibitors of human aldehyde dehydrogenase 1A1; Purified ALDH1A1, NADH fluorescence, propionaldehyde substrate; Potency, µM (doses to about 75.3 µM), for the others: top-dose activity, negative = inhibition, usual class: inhibitors; 220,000 compounds, 7.3% hits; active means well fitted inhibition curve with a large enough effect, not every such curve was filed as active; inconclusive means small, poorly fitted or top-dose-only effect, or another doubt; inactive means no such curve, though single readings can be large or run the other way;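 further: plate controls were no enzyme wells and a reference inhibitor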
RORg inh = blocks mouse ROR gamma transcriptional activity | P51450 | Drosophila S2 Gal4-RORgamma UAS-luciferase reporter, 20 h | Potency, µM (doses to about 53.6 µM), inactives show at the highest dose activity change, negative = inhibition, most hits filed as inhibitors | 310,000 compounds, 5.4% hits; further: nearly all actives have a fitted effect of over 60% in size
Target sequence (P51450 whole entry, looked up, the tested form may be a part): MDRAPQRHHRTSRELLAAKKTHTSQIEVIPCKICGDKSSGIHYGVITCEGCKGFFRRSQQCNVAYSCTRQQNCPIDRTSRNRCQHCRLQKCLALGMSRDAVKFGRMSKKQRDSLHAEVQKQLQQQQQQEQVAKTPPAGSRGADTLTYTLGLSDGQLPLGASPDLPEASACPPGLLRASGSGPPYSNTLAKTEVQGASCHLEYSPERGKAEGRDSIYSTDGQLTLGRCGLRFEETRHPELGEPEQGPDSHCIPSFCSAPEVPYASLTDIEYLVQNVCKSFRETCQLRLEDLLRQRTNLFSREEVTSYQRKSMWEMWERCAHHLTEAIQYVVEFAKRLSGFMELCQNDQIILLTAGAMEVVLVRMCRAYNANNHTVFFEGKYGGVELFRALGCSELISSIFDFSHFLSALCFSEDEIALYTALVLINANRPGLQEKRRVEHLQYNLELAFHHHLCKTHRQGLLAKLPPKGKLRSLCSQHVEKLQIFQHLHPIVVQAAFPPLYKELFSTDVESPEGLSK
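Stably transfected Drosophila Schneider cells are the test system, with ROR gamma fused to Gal4 and luciferase under UAS control; luminescence is read after 20 hr of 700 uM copper sulfate induction at ambient temperature.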
Starred values were filed as active, the others as inactive; ? = inconclusive; / = not tested or not shown; ! = a repeat was not active; [ ] = another dose, or the depositor's remark. Unless noted, the call rests on the fitted dose curve; in most records, active means well fitted curve in the direction sought with a large enough effect; inconclusive means small, poorly fitted or top-dose-only effect, or another doubt; inactive means no such curve, though single readings can be large; an effect the other way counts as inactive or inconclusive. Unless noted, on the % scale 0 is the no-effect control and ±100 the full control effect; potency means the concentration at half of the fitted maximal effect.

SMILES | VP16 counter | PLK1 PBD block | Sfp PPTase inh | ALDH1A1 inh | RORg inh
CCOc1ccc(CCNC(=O)c2ccc(CS(=O)Cc3ccc(Cl)cc3)o2)cc1OCC (centres undefined) | 0% | -3% | 7% | / | 25%
Cc1cc(C)nc(Nc2n[nH]c(-c3ccc(C(C)(C)C)cc3)n2)n1 | 5% | -5% | 32% | 5% | 10µM*
COc1cc(/C=N/NC(=S)NCc2ccccc2)ccc1OCC#N | ? | -15% | 36% | 1% | 10µM*
CC(=O)c1cccc(NC(=S)NCc2ccccc2)c1 | 12% | -12% | 8% | / | ?
CNC1=C(N(C(C)=O)c2ccc(Br)cc2)C(=O)c2ccccc2C1=O | 13µM* | -8% | 11% | 1% | 5.6µM*
CC(CCC(=O)Nc1nncs1)C(=O)O (centres undefined) | 6% | 0% | 13% | 0% | 6%
CCC(=O)N(C1=C(NC)C(=O)c2ccccc2C1=O)C(C)C | -13% | 2% | 13% | 7% | ?
O=C(O)[C@@H](Br)[C@@H](Br)c1ccccc1[N+](=O)[O-] | / | / | / | 3%[13.5 µM] | /
CCCn1nnnc1SCC(=O)c1ccc2c(c1)OCCO2 | / | -22% | 8% | 3.2µM* | -10%[0.365 µM]
CCOc1cccc(C2NC(=S)NC(C)=C2C(=O)Nc2ccccc2)c1 (centres undefined) | 1% | -2% | 14% | 2.2µM* | -48%
N#CCCn1cc(/C=N/NC(N)=S)c(-c2ccc(-c3ccccc3)cc2)n1 | 3.2µM* | -17% | 7% | -12% | 1.1µM*
CCCn1c2ccccc2c2nnc(SCC(=O)Nc3nnc(CC(=O)OCC)s3)nc21 | 1% | -2% | 22% | -7% | -4%
Cn1c(CNc2ccc(O)cc2)nc2ccccc21 | ? | -6% | 79µM* | / | ?
CCN1C(=O)/C(=C\N2CCN(C(=O)c3ccco3)CC2)SC1=S | -6% | -5% | 8% | ? | 13%
CCCNC(=O)C1(C)CCCN(Cc2cccc(C#N)c2)C1 (centres undefined) | / | 0% | / | / | /
O=C(OCC(=O)N1CCc2ccccc21)[C@@H]1CCCN1S(=O)(=O)c1ccccc1F | / | -14% | / | / | /
Cn1cc(-c2coc3c(C(=O)NCc4cccc(Cl)c4)cccc23)cn1 | / | -16% | / | / | /
O=C(CSc1ccccc1C(=O)NCCCN1CCCC1=O)NCc1ccco1 | ? | -18% | 45µM* | ? | 0%
CC(C)CCNC(=O)C(CC(C)C)NC(=O)C1OC1C(=O)O (centres undefined) | -1% | / | 1% | / | 3%
O=C([C@H]1O[C@@H](n2ccc(=O)[nH]c2=O)[C@H](O)[C@@H]1O)N1CCSC1 | / | 7% | / | / | /
CC(=O)C1=C(C)NC(SCc2ccc(C#N)cc2)=C(C#N)C1c1ccco1 (centres undefined) | 0% | -20% | ? | 22µM* | 25%
CCc1ccc(/C=N/NC(=O)c2cc(C3CC3)nc3ccccc23)s1 | 1.8µM* | -3% | 12% | -1% | 1.3µM*
Cc1cc2cc(CN(Cc3ccc4c(c3)OCO4)Cc3nnnn3C3CCCC3)c(=O)[nH]c2cc1C | -12% | 0% | 0% | 22µM* | 38%
CC(=O)Nc1cccc(-c2nc3ccccc3s2)c1 | -4% | -4% | -4% | -7% | 9%
CC1CCN(C2=C(NS(=O)(=O)c3ccc(Cl)cc3)C(=O)c3ccccc3C2=O)CC1 | ? | -10% | -2% | ? | 11µM*
SMILES | VP16 counter | PLK1 PBD block | Sfp PPTase inh | ALDH1A1 inh | RORg inh
CNC(=O)NC(=O)COC(=O)CCCSc1nc2ccccc2s1 | ? | -1% | 6% | -2% | ?
C/C(=N\NC(=S)NCc1ccccc1)c1ccc2c(c1)OCCO2 | 8.9µM* | -2% | ? | 9% | 2.8µM*
CCOC(=O)OCC1OC(c2ccc(C(C)=O)cc2)C=CC1OC(=O)OCC (centres undefined) | -18%[10 µM] | / | 14% | -17%[13.5 µM] | 2%[10 µM]
CCOC(=O)C1CCN(C(=O)c2c(C)oc3c2C(=O)c2ccccc2C3=O)CC1 | ? | -4% | -26% | -11% | 11µM*
O=C1CCC/C(=N\NC(=O)c2ccc(COc3ccccc3-c3ccccc3)cc2)C1 | 3% | 7% | -3% | -1% | ?
O=C(N/N=C\c1cn[nH]c1-c1ccc(Cl)cc1)c1cccs1 | ? | 6% | 2% | / | ?
CC(C)Oc1ccc(/C=C(/NC(=O)c2ccccc2)C(=O)NC(Cc2ccccc2)C(=O)O)cc1 (centres undefined) | 3% | -6% | 10% | / | -12%
Cc1c(NC(=S)/C=C2\N(C)c3ccccc3C2(C)C)c(=O)n(-c2ccccc2)n1C | ? | ? | 50µM* | -5% | 13%
NC1=NC(=O)C(Cc2ccc(F)cc2)S1 (centres undefined) | -2% | 24µM* | 6% | / | -30%
N#Cc1nc(-c2ccc(F)cc2)oc1N1CCCC1 | 8% | 15µM* | -25% | ? | ?
O=c1c2c(nc3cc(-c4ccc(F)cc4)[nH]n13)CCCC2 | 11µM* | -9% | 12% | ? | 8.9µM*
Cc1nn(Cc2ccc(Cl)c(Cl)c2)c(C)c1NC(=O)c1cc(-c2ccco2)on1 | ? | -2% | 45µM* | ? | ?
CCN(CC(=O)Nc1ccccc1C(F)(F)F)CC(=O)c1[nH]c(C)c(C(C)=O)c1C | / | -13% | / | / | /
CC1=NN(C(=O)c2ccccc2Cl)C(O)(c2ccccc2)C1 (centres undefined) | 7.1µM* | -5% | 9% | / | 6.3µM*
COC(=O)[C@H](CC(C)C)NC(=O)Nc1ccc(S(N)(=O)=O)cc1 | -9% | -5% | 79µM* | / | -10%
Cc1ccccc1NC(=O)CCSc1nnnn1-c1ccccc1 | -15% | 1% | -12% | 8.9µM* | -7%
CC1Cc2cc(/C(O)=C3/C(=O)C(=O)N(Cc4ccco4)C3c3cccs3)ccc2O1 (centres undefined) | 21% | -12% | 28µM* | -3% | ?
O=Nc1c(-c2ccccc2)[nH]n(-c2ccccc2)c1=O | 16µM* | -10% | 10% | / | ?
O=C(c1cccc2ccccc12)C1CCCN(C(=O)CCCn2cncn2)C1 (centres undefined) | 4% | -6% | 15% | 10µM* | -5%
Cc1ccc(-n2nc3cc(C)c(NC(=S)NC(=O)/C=C/c4ccco4)cc3n2)cc1 | 5µM* | -16% | ? | -7% | 2.2µM*
Cc1cc(N)c2cc(NC(=O)/C=C/c3ccccc3Cl)ccc2n1 | -15% | -5% | 25µM* | -6% | -12%
O=C(COC(=O)c1ccc(S(=O)(=O)N2CCOCC2)cc1)NCc1ccco1 | / | -6% | / | / | /
c1ccc(CN2CCC(Nc3nc(-c4cccs4)nc4ccccc34)CC2)cc1 | 0% | -1% | 79µM* | 4% | ?
COc1ccc(NC(=O)N2CCC3(CC2)CCN(C(=O)c2cnccn2)CC3)cc1 | 1% | / | 21% | -12% | 23%
CC(Nc1ccc2c(c1)OCCO2)C(=O)N1c2ccccc2CC1C (centres undefined) | -14%[10 µM] | -22% | -24% | -10% | 119%
CCOc1cc(-c2noc(N)c2C#N)cc(OCC)c1OCC | ? | -2% | 2% | -2% | 11µM*
Cn1c(-c2sc3cc(C(F)(F)F)cnc3c2-c2cccnc2)n[nH]c1=S | 24% | 24µM* | -29% | ? | -5%
O=Nc1c(O)[nH]c2ccc(F)cc12 | 0% | -1% | 20% | -3% | -19%
